The record followed here is PubChem BioAssay AID1210 (NMMLSC, 2008).

What is called inhibition is the share of the control response that was lost under treatment.

SMILES strings stand for the structures. The source made the active and inactive calls.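 How the source made its calls: active means blocks over 70% of labeled estradiol binding at 10 µM, or over a set limit at 100 nM; inactive means the rest.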

The target of the first assay is Estrogen receptor beta (Homo sapiens) (UniProt Q92731). Briefly: ERbeta ligand binders by competition, primary screen, cell-based, Cos7 ERbeta-GFP, flow cytometry (AID 1210).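 Further: 0% = DMSO vehicle wells and 100% = complete loss of labeled estradiol signal.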 The conditions noted are these: fluorescent estrogen binding, at 10 µM, stronger effect = higher value. A general note: Flow cytometry measures light scatter and fluorescence of single cells or particles in a stream.
Sequence of Estrogen receptor beta (Homo sapiens) (Q92731 whole entry, looked up): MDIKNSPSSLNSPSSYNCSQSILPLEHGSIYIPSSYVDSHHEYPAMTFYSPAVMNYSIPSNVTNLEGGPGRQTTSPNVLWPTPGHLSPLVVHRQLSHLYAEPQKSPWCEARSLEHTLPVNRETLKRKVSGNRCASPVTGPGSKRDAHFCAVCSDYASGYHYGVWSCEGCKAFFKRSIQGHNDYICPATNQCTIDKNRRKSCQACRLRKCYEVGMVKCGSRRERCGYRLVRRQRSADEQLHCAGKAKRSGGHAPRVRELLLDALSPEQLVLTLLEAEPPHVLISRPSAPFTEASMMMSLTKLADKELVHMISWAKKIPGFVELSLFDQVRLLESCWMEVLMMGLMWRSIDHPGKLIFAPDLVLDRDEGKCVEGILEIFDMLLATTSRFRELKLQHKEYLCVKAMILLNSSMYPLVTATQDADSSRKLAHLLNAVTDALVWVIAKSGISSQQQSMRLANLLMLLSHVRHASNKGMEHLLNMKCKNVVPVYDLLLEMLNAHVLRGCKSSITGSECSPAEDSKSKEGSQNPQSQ
Regarding `Cc1cc(-c2nn3c(-c4ccccc4)nnc3s2)c2ccccc2n1`, the inhibition is 71% (active).

Regarding `CC(=O)N1c2ccc(Cl)cc2C2C=CCC2C1c1cccc2ccccc12` (stereo unspecified), the inhibition is 51% (inactive).

As for `C[C@]12CC[C@@H]3c4ccc(O)cc4C(=O)C[C@H]3[C@@H]1CC[C@@H]2O`, the inhibition is 45% (active).

Turning to `O=C(Nc1nccs1)c1nc(-c2ccccc2)n(-c2ccccc2)n1`, the inhibition is 38% (inactive).

On to `Cc1ccc(C(=O)N/N=C/c2ccc([N+](=O)[O-])s2)cc1`, for which the inhibition was 38% (inactive).

For the compound `CS(=O)(=O)c1ccc2nc(NC(=O)CCC(=O)c3cccs3)sc2c1`, the inhibition is 62% (inactive).

Regarding `O=C(CSc1ccc(Cl)cc1)c1ccco1`, the inhibition was 14% (inactive).

Take `CCOC(=O)C1=C(O)/C(=C\c2ccc(CNC(=O)C(=O)Nc3ccccc3)o2)N=C1C`: the inhibition was 20% (inactive).

As to `Cc1nn(-c2ccccc2)c(Cl)c1/C=N/Nc1ccc(S(=O)(=O)Nc2ccccc2C(=O)O)cc1[N+](=O)[O-]`, the inhibition is 15% (inactive).

Turning to `Cc1cc(C(=O)Nc2sc3c(c2C#N)CCC3)no1`, the inhibition was 46% (inactive).

`CCOC(=O)c1sc(NC(=O)c2ccc3ncsc3c2)nc1C`: the inhibition was 21% (inactive).

Consider `COC(=O)c1ccc(CC(=O)c2c(C)cc(O)cc2O)o1`, for which the inhibition was 62% (inactive).

`O=C(NC1CCN(C(=O)N2c3ccccc3Sc3ccccc32)CC1)c1ccccc1Cl`: the inhibition is 18% (inactive).

In the case of `O=c1c(C(c2ccc(O)cc2)c2c(O)nc3n(c2=O)CCS3)c(O)nc2n1CCS2`, the inhibition was 3% (inactive).

With `C/C(N)=C(/C#N)C(=O)CSc1nnc(Nc2ccccc2C)s1`, the inhibition was 44% (inactive).

Consider `Nc1nc(N)c2sc3nc4c(cc3c2n1)CCC4`, for which the inhibition is 29% (inactive).

In the case of `Cc1oc2c(C)c(O)ccc2c(=O)c1N1C(=O)c2ccccc2C1=O`, the inhibition is 16% (inactive).

As for `CC(Cc1ccc(O)c(O)c1)C(C)Cc1ccc(O)c(O)c1` (stereo unspecified), the inhibition is 65% (inactive).

On to `CC12CCC(=O)N1C(C(=O)OCC(=O)Nc1sccc1C#N)CS2` (stereo unspecified), for which the inhibition was 37% (inactive).

For `Oc1ccccc1-c1nnc(SCCN2CCOCC2)n1Cc1ccccc1`, the inhibition was 32% (inactive).

As for `COc1cc2c(cc1OC)C(Cc1ccc(O)cc1)NCC2` (stereo unspecified), the inhibition is 23% (inactive).

In the case of `Oc1cccc(-c2nc3ccc4ccccc4c3c3c2CCC3)c1`, the inhibition was 39% (inactive).

For the compound `CSCCC(NC(=O)c1ccco1)C(=O)OCC(=O)Nc1sccc1C#N` (stereo unspecified), the inhibition was 6% (inactive).

Turning to `Cc1cc(N)ccc1N=Nc1c(C)n(C)n(-c2ccccc2)c1=O`, the inhibition was 15% (inactive).

`C=CCn1c(SCC(=O)NC(=O)NCc2ccco2)nc2sc(CC)cc2c1=O`: the inhibition is 33% (inactive).

Take `COC(=O)c1ccc2c(=O)n(CC3CCCO3)c(SCC(=O)Nc3ccccc3Cl)nc2c1` (stereo unspecified): the inhibition was 65% (inactive).

Turning to `COc1ccc(/C=N/NC(=O)c2nc(-c3ccccc3)cc(-c3ccccc3)n2)cc1O`, the inhibition is 71% (active).

`COC(=O)c1ccc(CC(=O)c2ccc(O)cc2O)o1`: the inhibition was 44% (inactive).

For the compound `Cc1cc(C)nc(NC(=O)CSc2nn(C)c(=S)s2)n1`, the inhibition is 6% (inactive).

With `Cc1ccc(-n2c(SCC(=O)NNC(=S)Nc3ccccc3)nc3ccccc3c2=O)cc1`, the inhibition was 34% (inactive).

In the case of `COc1ccc(C2=NN(C(=O)c3cccnc3)C(c3ccccc3)C2)cc1` (stereo unspecified), the inhibition is 41% (inactive).

On to `O=c1cc(CSc2nnnn2-c2ccccc2)nc(Nc2ccc(F)cc2)[nH]1`, for which the inhibition was 0% (inactive).

Take `O=C(Cc1cccs1)Nc1ccccn1`: the inhibition was 39% (inactive).

For `O=C(Cc1cccs1)Nc1ccc(S(=O)(=O)Nc2ncccn2)cc1`, the inhibition was 62% (inactive).

In the case of `COc1ccc(C2CC(c3c(-c4ccccc4)c4cc(Cl)ccc4[nH]c3=O)=NN2S(C)(=O)=O)cc1OC` (stereo unspecified), the inhibition was 1% (inactive).

Regarding `CCOC(=O)CSc1nn(C)c(=S)s1`, the inhibition is 47% (active).

Turning to `CCc1nc2sc3ccccc3c(=O)c2c(=O)n1Cc1ccco1`, the inhibition is 46% (active).

Consider `CCOc1cc(N2CCOCC2)c(OCC)cc1NC(=O)c1cc(-c2ccco2)nc2ccccc12`, for which the inhibition was 47% (inactive).

Staying with this assay, now noted: fluorescent estrogen binding, ligand binding inhibition, at 0.1 µM, stronger effect = higher value.
`Cc1cc(-c2nn3c(-c4ccccc4)nnc3s2)c2ccccc2n1`: the inhibition came to 45%.

For `CC(=O)N1c2ccc(Cl)cc2C2C=CCC2C1c1cccc2ccccc12` (stereo unspecified), the inhibition is 6%.

Take `C[C@]12CC[C@@H]3c4ccc(O)cc4C(=O)C[C@H]3[C@@H]1CC[C@@H]2O`: the inhibition is 89%.

Turning to `O=C(Nc1nccs1)c1nc(-c2ccccc2)n(-c2ccccc2)n1`, the inhibition was 22%.

The compound `Cc1ccc(C(=O)N/N=C/c2ccc([N+](=O)[O-])s2)cc1` displayed an inhibition of 58%.

The compound `CS(=O)(=O)c1ccc2nc(NC(=O)CCC(=O)c3cccs3)sc2c1` had an inhibition of 9%.

Consider `O=C(CSc1ccc(Cl)cc1)c1ccco1`, for which the inhibition was determined as 53%.

Take `CCOC(=O)C1=C(O)/C(=C\c2ccc(CNC(=O)C(=O)Nc3ccccc3)o2)N=C1C`: the inhibition is 61%.

On to `Cc1nn(-c2ccccc2)c(Cl)c1/C=N/Nc1ccc(S(=O)(=O)Nc2ccccc2C(=O)O)cc1[N+](=O)[O-]`, for which the inhibition came out at 53%.

The compound `Cc1cc(C(=O)Nc2sc3c(c2C#N)CCC3)no1` displayed an inhibition of 23%.

`CCOC(=O)c1sc(NC(=O)c2ccc3ncsc3c2)nc1C` yielded an inhibition of 24%.

`COC(=O)c1ccc(CC(=O)c2c(C)cc(O)cc2O)o1` displayed an inhibition of 22%.

`O=C(NC1CCN(C(=O)N2c3ccccc3Sc3ccccc32)CC1)c1ccccc1Cl`: the inhibition amounted to 23%.

`O=c1c(C(c2ccc(O)cc2)c2c(O)nc3n(c2=O)CCS3)c(O)nc2n1CCS2` came in with an inhibition of 7%.

The compound `C/C(N)=C(/C#N)C(=O)CSc1nnc(Nc2ccccc2C)s1` yielded an inhibition of 13%.

For the compound `Nc1nc(N)c2sc3nc4c(cc3c2n1)CCC4`, the inhibition was found to be 7%.

`Cc1oc2c(C)c(O)ccc2c(=O)c1N1C(=O)c2ccccc2C1=O` registered an inhibition of 18%.

With `CC(Cc1ccc(O)c(O)c1)C(C)Cc1ccc(O)c(O)c1` (stereo unspecified), the inhibition turned out to be 18%.

The compound `CC12CCC(=O)N1C(C(=O)OCC(=O)Nc1sccc1C#N)CS2` (stereo unspecified) showed an inhibition of 47%.

Turning to `Oc1ccccc1-c1nnc(SCCN2CCOCC2)n1Cc1ccccc1`, the inhibition is 41%.

In turn, `COc1cc2c(cc1OC)C(Cc1ccc(O)cc1)NCC2` (stereo unspecified) displayed an inhibition of 13%.

The compound `Oc1cccc(-c2nc3ccc4ccccc4c3c3c2CCC3)c1` showed an inhibition of 21%.

In the case of `CSCCC(NC(=O)c1ccco1)C(=O)OCC(=O)Nc1sccc1C#N` (stereo unspecified), the inhibition was 28%.

`Cc1cc(N)ccc1N=Nc1c(C)n(C)n(-c2ccccc2)c1=O` had an inhibition of 31%.

As to `C=CCn1c(SCC(=O)NC(=O)NCc2ccco2)nc2sc(CC)cc2c1=O`, the inhibition is 10%.

Turning to `COC(=O)c1ccc2c(=O)n(CC3CCCO3)c(SCC(=O)Nc3ccccc3Cl)nc2c1` (stereo unspecified), the inhibition came to 4%.

In turn, `COc1ccc(/C=N/NC(=O)c2nc(-c3ccccc3)cc(-c3ccccc3)n2)cc1O` gave an inhibition of 81%.

Turning to `COC(=O)c1ccc(CC(=O)c2ccc(O)cc2O)o1`, the inhibition was determined as 20%.

As for `Cc1cc(C)nc(NC(=O)CSc2nn(C)c(=S)s2)n1`, the inhibition came out at 20%.

`Cc1ccc(-n2c(SCC(=O)NNC(=S)Nc3ccccc3)nc3ccccc3c2=O)cc1` had an inhibition of 4%.

`COc1ccc(C2=NN(C(=O)c3cccnc3)C(c3ccccc3)C2)cc1` (stereo unspecified): the inhibition came out at 12%.

As to `O=c1cc(CSc2nnnn2-c2ccccc2)nc(Nc2ccc(F)cc2)[nH]1`, the inhibition came to 25%.

The compound `O=C(Cc1cccs1)Nc1ccccn1` gave an inhibition of 10%.

With `O=C(Cc1cccs1)Nc1ccc(S(=O)(=O)Nc2ncccn2)cc1`, the inhibition is 1%.

For `COc1ccc(C2CC(c3c(-c4ccccc4)c4cc(Cl)ccc4[nH]c3=O)=NN2S(C)(=O)=O)cc1OC` (stereo unspecified), the inhibition was found to be 64%.

Compound `CCOC(=O)CSc1nn(C)c(=S)s1` came in with an inhibition of 72%.

Consider `CCc1nc2sc3ccccc3c(=O)c2c(=O)n1Cc1ccco1`, for which the inhibition was determined as 66%.

`CCOc1cc(N2CCOCC2)c(OCC)cc1NC(=O)c1cc(-c2ccco2)nc2ccccc12` gave an inhibition of 48%.
